Data from PubChem BioAssay AID1159580 (chemical genetic matrix, 2015).
Among all 5,500 compounds or so, about 2,000 (36%) were called active. Not shown: some 18% with an inconclusive outcome. Rule as the data show it: active = normalized growth mostly below about 0.91 (no sharp cut-off); inconclusive = no clear call, values can overlap the other calls; inactive = mostly above about 0.92. The list shows a part of the results.

Test: chemical genetic growth profiling, strain panel (AID 1159580);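 also: tested at 20 µM; growth read once vehicle control cultures reached saturation at 30 °C; 1 = growth at the plate median or of vehicle wells; lower values mean less growth of the strain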
Settings: growth OD

Measured: normalized growth

C=C1c2cccc(O)c2C(O)=C2C(=O)[C@]3(O)C(O)=C(C(N)=O)C(=O)[C@@H](N(C)C)[C@@H]3[C@@H](O)[C@H]12
inactive: S. cerevisiae deletion strains, locus YJR075W, strain HOC1, active compounds read low 0.992 | S. cerevisiae deletion strains, locus YKL009W, strain mrt4, active compounds read low 1.03 | S. cerevisiae deletion strains, locus YKL068W, active compounds read low 0.989 | S. cerevisiae deletion strains, locus YKL085W, strain MDH1 (second series), active compounds read low 0.978 | S. cerevisiae deletion strains, locus YKL085W, strain MDH1, active compounds read low 0.978 | S. cerevisiae deletion strains, locus YKL160W, strain elf1, active compounds read low 1.02 | S. cerevisiae deletion strains, locus YKL190W, strain CNB1, active compounds read low 0.992 | S. cerevisiae deletion strains, locus YKR001C, strain vps1, active compounds read low 0.961 | S. cerevisiae deletion strains, locus YKR026C, strain gcn3, active compounds read low 0.994 | S. cerevisiae deletion strains, locus YLL001W, strain dnm1, active compounds read low 1.01 | S. cerevisiae deletion strains, locus YLL026W, active compounds read low 1.02 | S. cerevisiae deletion strains, locus YLL041C, strain sdh2, active compounds read low 1.02 | S. cerevisiae deletion strains, locus YLR027C, strain aat2, active compounds read low 1.01 | S. cerevisiae deletion strains, locus YLR039C, strain RIC1, active compounds read low 0.94 | S. cerevisiae deletion strains, locus YLR058C, strain SHM2, active compounds read low 0.975 | S. cerevisiae deletion strains, locus YLR102C, strain apc9, active compounds read low 1 | S. cerevisiae deletion strains, locus YLR113W, strain HOG1, active compounds read low 0.986 | S. cerevisiae deletion strains, locus YLR221C, strain rsa3, active compounds read low 0.996 | S. cerevisiae deletion strains, locus YLR258W, strain gsy2, active compounds read low 1 | S. cerevisiae deletion strains, locus YLR262C, strain YPT6 (second series), active compounds read low 1.01 | S. cerevisiae deletion strains, locus YLR262C, strain YPT6, active compounds read low 0.967 | S. cerevisiae deletion strains, locus YLR268W, strain sec22, active compounds read low 0.905 | S. cerevisiae deletion strains, locus YLR320W, strain mms22, active compounds read low 1.01 | S. cerevisiae deletion strains, locus YLR330W, strain CHS5, active compounds read low 0.969 | S. cerevisiae deletion strains, locus YLR342W, strain FKS1 (second series), active compounds read low 0.979 | S. cerevisiae deletion strains, locus YLR342W, strain FKS1, active compounds read low 1.01 | S. cerevisiae deletion strains, locus YLR357W, strain rsc2, active compounds read low 1.01 | S. cerevisiae deletion strains, locus YLR370C, strain arc18, active compounds read low 1.02 | S. cerevisiae deletion strains, locus YLR371W, strain rom2, active compounds read low 0.991 | S. cerevisiae deletion strains, locus YLR384C, strain iki3, active compounds read low 1.03 | S. cerevisiae deletion strains, locus YLR418C, strain cdc73, active compounds read low 0.972 | S. cerevisiae deletion strains, locus YML016C, strain PPZ1, active compounds read low 0.979 | S. cerevisiae deletion strains, locus YML032C, strain rad52, active compounds read low 0.959 | S. cerevisiae deletion strains, locus YML120C, strain ndi1, active compounds read low 1.01 | S. cerevisiae deletion strains, locus YML124C, strain tub3, active compounds read low 0.991 | S. cerevisiae deletion strains, locus YMR058W, strain fet3, active compounds read low 0.986 | S. cerevisiae deletion strains, locus YMR078C, strain ctf18, active compounds read low 1 | S. cerevisiae deletion strains, locus YMR125W, strain sto1, active compounds read low 0.998 | S. cerevisiae deletion strains, locus YMR129W, active compounds read low 0.998 | S. cerevisiae deletion strains, locus YMR205C, strain PFK2, active compounds read low 1.02 | S. cerevisiae deletion strains, locus YMR223W, strain ubp8, active compounds read low 0.992 | S. cerevisiae deletion strains, locus YMR231W, strain pep5, active compounds read low 1.01 | S. cerevisiae deletion strains, locus YMR263W, strain SAP30, active compounds read low 0.976 | S. cerevisiae deletion strains, locus YMR307W, strain GAS1, active compounds read low 1.02 | S. cerevisiae deletion strains, locus YNL067W, strain RPL9B, active compounds read low 0.95 | S. cerevisiae deletion strains, locus YNL071W, strain lat1, active compounds read low 1.03 | S. cerevisiae deletion strains, locus YNL128W, strain TEP1, active compounds read low 0.976 | S. cerevisiae deletion strains, locus YNL153C, strain GIM3, active compounds read low 0.925 | S. cerevisiae deletion strains, locus YNL183C, strain NPR1, active compounds read low 0.922 | S. cerevisiae deletion strains, locus YNL209W, strain ssb2, active compounds read low 1.01 | S. cerevisiae deletion strains, locus YNL233W, strain BNI4, active compounds read low 0.965 | S. cerevisiae deletion strains, locus YNL248C, strain rpa49, active compounds read low 1.06 | S. cerevisiae deletion strains, locus YNL250W, strain rad50, active compounds read low 0.987 | S. cerevisiae deletion strains, locus YNL271C, strain bni1, active compounds read low 0.954 | S. cerevisiae deletion strains, locus YNL298W, strain CLA4, active compounds read low 0.981 | S. cerevisiae deletion strains, locus YNL307C, strain MCK1, active compounds read low 1 | S. cerevisiae deletion strains, locus YNL322C, strain KRE1 (second series), active compounds read low 1.01 | S. cerevisiae deletion strains, locus YNL322C, strain KRE1, active compounds read low 0.991 | S. cerevisiae deletion strains, locus YNR049C, strain mso1, active compounds read low 1.04 | S. cerevisiae deletion strains, locus YNR052C, strain pop2, active compounds read low 0.982 | S. cerevisiae deletion strains, locus YOL006C, strain TOP1, active compounds read low 0.891 | S. cerevisiae deletion strains, locus YOL012C, strain htz1 0.75 | S. cerevisiae deletion strains, locus YOL147C, strain pex11, active compounds read low 0.995 | S. cerevisiae deletion strains, locus YOR001W, strain rrp6, active compounds read low 1.04 | S. cerevisiae deletion strains, locus YOR061W, strain CKA2, active compounds read low 0.979 | S. cerevisiae deletion strains, locus YOR069W, strain VPS5, active compounds read low 1 | S. cerevisiae deletion strains, locus YOR070C, strain gyp1, active compounds read low 1 | S. cerevisiae deletion strains, locus YOR080W, strain dia2, active compounds read low 1.02 | S. cerevisiae deletion strains, locus YOR083W, strain WHI5, active compounds read low 1.01 | S. cerevisiae deletion strains, locus YOR106W, strain vam3, active compounds read low 1.01 | S. cerevisiae deletion strains, locus YOR136W, strain idh2, active compounds read low 1 | S. cerevisiae deletion strains, locus YOR144C, strain elg1, active compounds read low 1 | S. cerevisiae deletion strains, locus YOR184W, strain ser1, active compounds read low 0.98 | S. cerevisiae deletion strains, locus YOR231W, strain MKK1, active compounds read low 0.964 | S. cerevisiae deletion strains, locus YOR265W, strain rbl2, active compounds read low 1.01 | S. cerevisiae deletion strains, locus YOR270C, strain vph1, active compounds read low 1 | S. cerevisiae deletion strains, locus YOR290C, strain snf2, active compounds read low 0.998 | S. cerevisiae deletion strains, locus YOR316C, strain cot1, active compounds read low 0.988 | S. cerevisiae deletion strains, locus YPL051W, strain arl3, active compounds read low 1 | S. cerevisiae deletion strains, locus YPL055C, strain LGE1, active compounds read low 0.951 | S. cerevisiae deletion strains, locus YPL078C, strain atp4, active compounds read low 1.03 | S. cerevisiae deletion strains, locus YPL106C, strain sse1, active compounds read low 0.995 | S. cerevisiae deletion strains, locus YPL240C, strain hsp82, active compounds read low 1.01 | S. cerevisiae deletion strains, locus YPL241C, strain CIN2, active compounds read low 0.998 | S. cerevisiae deletion strains, locus YPL256C, strain CLN2, active compounds read low 0.964 | S. cerevisiae deletion strains, locus YPR119W, strain clb2, active compounds read low 0.994 | S. cerevisiae deletion strains, locus YPR141C, strain kar3, active compounds read low 0.981 | S. cerevisiae deletion strains, locus YPR163C, strain tif3, active compounds read low 0.992 | S. cerevisiae deletion strains, locus YPR167C, strain met16, active compounds read low 0.983 | S. cerevisiae deletion strains, strain wtn01, active compounds read low 0.932 | S. cerevisiae strains, strain wild type, active compounds read low 0.969
